According to PubChem BioAssay (NCI):
About 83,000 compounds went through this panel and 20% of them were active in at least one assay; those are over-represented in the sample as a whole.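 Each cell line was grown in a 96-well plate and treated with one concentration of compound for 48 hours. Values below 10 were considered active.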 The source made the active and inactive calls.

These compounds were tested on NCI-H23 lung (assay: NCI-60 one-dose screen, 48 h (100 = growth as untreated, 0 = no growth, -100 = all killed)). Conditions: 10 µM unless noted.
CCOC(=O)c1ccccc1-c1c2ccc(=[N+](C)C)cc-2oc2cc(N(C)C)ccc12 was tested, and the growth was 93% (inactive).
In the case of O=C(Nc1ncc(Cc2cc(C(F)(F)F)ccc2Cl)s1)c1cccs1, the growth is reported as 58.2% (inactive).
For Clc1ccccc1-c1cnn2cc(-c3ccccc3)cnc12, the growth was 90.3% (inactive).
NC1(CO)COC(c2ccccc2)OC1 (stereo not given) was tested, and the growth was 109% (inactive).
COc1cc(OC)cc(-c2ccc(-c3ccc(C(=N)N)o3)o2)c1 was tested, and the growth was 76.6% (inactive).
For CN1CCN(Cc2ccc(NC(=O)c3cncc(C#Cc4cnc5ccc(Cl)nn45)c3)cc2C(F)(F)F)CC1, the growth was -29.5% (active).
In the case of NS(=O)(=O)c1ccc(NC(=O)/C(=C\c2ccc(Cl)cc2Cl)NC(=O)c2ccccc2)cc1, the growth is reported as 107% (inactive).
In the case of C/C=C(/C)n1cnc2c(Nc3ccccn3)nc(Cl)nc21, the growth is reported as 102% (inactive).
In the case of CS(=O)(=O)Nc1cc(-c2ccc3ncc(C#N)c(Nc4ccc(F)c(Cl)c4)c3c2)cnc1Cl, the growth is reported as -11.7% (active).
For CNC(=O)c1cc(Oc2cccc3nc(NC(=O)Nc4cc(C(F)(F)F)ccc4Cl)ccc23)ccn1, the growth was 80% (inactive).
In the case of CN1CCN(Cc2ccc(NC(=O)c3cncc(C#Cc4cnc(N)c5ccc(F)cc45)c3)cc2C(F)(F)F)CC1, the growth is reported as 30.1% (inactive).
With CCN1CCN(CC(=O)Nc2nc3ccc(NCc4ccc(F)cc4)cc3s2)CC1 the growth was 90% (inactive).
With COc1ccc(NC(=O)Nc2ccc(OCCCCCC(=O)NO)cc2)cc1 the growth was 98% (inactive).
For CNC1=CC(=O)c2c(C(=O)OC)c(C)[n+]([O-])c(C)c2C1=O, the growth was 40% (inactive).
In the case of Nc1nc(NC(=O)Nc2ccc(C(=O)O)cc2)nn1-c1ccc(S(N)(=O)=O)cc1, the growth is reported as 97.9% (inactive).
